Drawing on PubChem BioAssay (NCI), this text covers growth for 39 compounds.

Compounds without any hit were thinned out: in the full panel of roughly 83,000, 20% have a hit.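 48-hour exposure, single concentration, 96-well plates; percent growth endpoint where 0 means no net growth. Active: below 10.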 Calls of active or inactive are those of the source.

The first experiment has as its system IGROV1 ovarian. Kind of experiment: NCI-60 one-dose screen, 48 h (100 = growth as untreated, 0 = no growth, -100 = all killed). The following applies: 10 µM unless noted.
Regarding `CCSc1nnc(Nc2ccc(C(C)C)cc2)s1`, the growth was -7.13% (active).
The same measure, in the same setting: for `O=C(Cc1c(F)cccc1Cl)Nc1ccc(S(=O)(=O)Nc2ncccn2)cc1` the value was -23.2% (active); for `CC1(C)OC2COC3(C(=O)O)OC(C)(C)OC3C2O1` (stereo not drawn), 109% (inactive); for `COc1cc(-n2nc(C(=O)Nc3ccc(C(=O)O)cc3)nc2-c2ccccc2)cc(OC)c1OC`, 51% (inactive).
The same measure, in the same setting: for `CN1CCN(CCCOc2ccc3nc(Nc4ccc(C(F)(F)F)c(Cl)c4)ccc3c2)CC1` the value was 13.7% (inactive); for `COc1ccc(S(=O)(=O)NCCNc2nccc(-c3c(-c4ccccc4)nc4sccn34)n2)cc1`, 6.6% (active).
Still for that read-out and setting: the same measure for `O=c1[nH]c(-c2cn(-c3ccc(Cl)cc3)nn2)nc2ccccc12`: 74.1% (inactive); for `COc1ccc(S(=O)(=O)Nc2cc(/C=C\c3cc(OC)c(OC)c(OC)c3)cc(OC)c2OC)cc1OC`: 49.5% (inactive).
Turning to `COc1ccc(-c2nc3sccn3c2-c2ccnc(NCCNS(=O)(=O)c3ccc(C(F)(F)F)cc3)n2)cc1`, the growth is 16.2% (inactive).
Still for that read-out and setting: the same measure for `CCN(CC)CCSc1c2ccc(Cl)cc2nc2ccc(OC)cc12`: 98.1% (inactive).
Same read-out and setting: the same measure for `COc1ncc(-c2ccc3ncnc(Nc4cccc(Cl)c4)c3c2)cc1NS(=O)(=O)CCN1CCOCC1`: -36.9% (active); for `O=c1[nH]c(CN2CCN(c3ccccc3F)CC2)nc2sc3c(c12)CCC3`: 84.7% (inactive).
`O=C(Nc1cccc(Cl)c1)c1cc([N+](=O)[O-])ccc1O`: the growth is 62.5% (inactive).
The same measure, in the same setting: the same measure for `Cc1cc(N/C=c2\sc3ncnn3c2=O)no1`: 94.4% (inactive).
For the compound `c1ccc2c(c1)Oc1ccccc1C2C1c2ccccc2Oc2ccccc21`, the growth is 91.5% (inactive).
Still for that read-out and setting: the same measure for `CC(C)CCN(CCCNc1c2c(nc3ccccc13)CCCC2)CCC(C)C`: 81.8% (inactive); for `COc1cc(/C=C/C(=O)c2ccccc2O)ccc1OCCCOc1cc2c(cc1OC)C(=O)N1CCC[C@H]1C=N2`: -65.8% (active); for `O=C1NC(Cc2c[nH]c3ccccc23)C(=O)N1Cc1ccc(Cl)cc1` (stereo not drawn): 85.2% (inactive).
On the same count and under the same terms, for `COc1ccc(C2CC(c3cccs3)=NN2c2ccc(S(=O)(=O)NC(=O)NCc3cccc(OC)c3)cc2)cc1` (stereo not drawn) the value was 108% (inactive); for `CCOC(=O)C1=C(CSC(=S)N(C2CCCCC2)C2CCCCC2)N(C)C(=O)NC1c1ccccc1` (stereo not drawn), 56.3% (inactive); for `COc1cccc2nc(Nc3ccc(NC(=O)c4ccc5ncccc5c4)cc3)ccc12`, 105% (inactive).
Regarding `Cc1cc(NC(=O)COC(=O)c2sc3cc(F)ccc3c2Cl)no1`, the growth was -31.8% (active).
Still for that read-out and setting: for `CC/C=C\C[C@H](O)C/C=C1/C(=O)C(Cl)=C[C@@H]1C/C=C\CCCC(=O)O` the value was 82.7% (inactive).
Still for that read-out and setting: for `O=Nc1c(-c2c(O)[nH]c3ccc([N+](=O)[O-])cc23)[nH]c2ccc(O)cc12` the value was 6.36% (active); for `O=C(Nc1ccc(F)cc1)c1cc([N+](=O)[O-])ccc1O`, 66.3% (inactive); for `Cc1ccc(S(=O)(=O)OCC(=O)Nc2ccc(C(=O)O)c(O)c2)cc1`, -17.7% (active).
On the same count and under the same terms, the same measure for `Cc1cc(C)c(NC(=O)c2sc3nc4c(cc3c2N)CN(Cc2ccccc2)CC4)c(C)c1`: 24.1% (inactive); for `COc1ccc(-c2nnc(COc3ccc(NS(=O)(=O)c4ccc(OC)cc4)cc3F)o2)cc1`: 84.5% (inactive); for `Cc1ccc2nc(-c3c(CCCO)noc3N)[nH]c(=O)c2c1`: 4.96% (active).
On to `O=[N+]([O-])c1ccc(S(=O)(=O)N2CCN(c3ccnc4cc(Cl)ccc34)CC2)c([N+](=O)[O-])c1`, for which the growth is 99.5% (inactive).
Still for that read-out and setting: for `CCN(Cc1ccc(CN(CC)C(=O)C(Cl)(Cl)Cl)cc1)C(=O)C(Cl)(Cl)Cl` the value was 94.9% (inactive); for `COc1ccc(Cn2cc(COc3cc(/C=C/C(=O)c4cc(OC)c(OC)c(OC)c4)ccc3OC)nn2)cc1`, 88.8% (inactive); for `N#CC1=C(N)n2nc(-c3ccncc3)nc2NC1c1cccc2ccccc12` (stereo not drawn), 91.2% (inactive).
On the same count and under the same terms, for `COc1ccc(/C=C/C(=O)c2ccc(B(O)O)cc2)cc1O` the value was 56.2% (inactive).
Same read-out and setting: the same measure for `Nc1nc(-c2ccccc2)cs1`: 113% (inactive); for `NS(=O)(=O)c1ccc(NCC(=O)Nc2ccc(-c3nc4ccccc4s3)cc2)cc1`: 59% (inactive); for `COc1cc(Br)c(OC)cc1Br`: 79.5% (inactive).
`COc1cc(NS(C)(=O)=O)ccc1Nc1c2ccc([N+](=O)[O-])cc2nc2c(C)cccc12`: the growth is -2.46% (active).
Same read-out and setting: the same measure for `O=C(Nc1ccc(I)cc1)c1cccc([N+](=O)[O-])c1O`: 30.4% (inactive).

For a further experiment, the system named is OVCAR-3 ovarian. The experiment is described as above. The following applies: 10 µM unless noted.
`CCSc1nnc(Nc2ccc(C(C)C)cc2)s1`: the growth is 106% (inactive).
On the same count and under the same terms, the same measure for `O=C(Cc1c(F)cccc1Cl)Nc1ccc(S(=O)(=O)Nc2ncccn2)cc1`: 109% (inactive).
Still for that read-out and setting: for `CC1(C)OC2COC3(C(=O)O)OC(C)(C)OC3C2O1` (stereo not drawn) the value was 108% (inactive).
The same measure, in the same setting: the same measure for `COc1cc(-n2nc(C(=O)Nc3ccc(C(=O)O)cc3)nc2-c2ccccc2)cc(OC)c1OC`: 94.4% (inactive); for `CN1CCN(CCCOc2ccc3nc(Nc4ccc(C(F)(F)F)c(Cl)c4)ccc3c2)CC1`: -11.8% (active); for `COc1ccc(S(=O)(=O)NCCNc2nccc(-c3c(-c4ccccc4)nc4sccn34)n2)cc1`: 12.4% (inactive).
`O=c1[nH]c(-c2cn(-c3ccc(Cl)cc3)nn2)nc2ccccc12`: the growth was 85.4% (inactive).
`COc1ccc(S(=O)(=O)Nc2cc(/C=C\c3cc(OC)c(OC)c(OC)c3)cc(OC)c2OC)cc1OC`: the growth was -18.2% (active).
The same measure, in the same setting: the same measure for `COc1ccc(-c2nc3sccn3c2-c2ccnc(NCCNS(=O)(=O)c3ccc(C(F)(F)F)cc3)n2)cc1`: 2.1% (active).
Same read-out and setting: the same measure for `CCN(CC)CCSc1c2ccc(Cl)cc2nc2ccc(OC)cc12`: 24.5% (inactive).
On to `COc1ncc(-c2ccc3ncnc(Nc4cccc(Cl)c4)c3c2)cc1NS(=O)(=O)CCN1CCOCC1`, for which the growth is 5.82% (active).
The same measure, in the same setting: the same measure for `O=c1[nH]c(CN2CCN(c3ccccc3F)CC2)nc2sc3c(c12)CCC3`: 118% (inactive); for `O=C(Nc1cccc(Cl)c1)c1cc([N+](=O)[O-])ccc1O`: 42% (inactive).
The same measure, in the same setting: the same measure for `Cc1cc(N/C=c2\sc3ncnn3c2=O)no1`: 95.8% (inactive); for `c1ccc2c(c1)Oc1ccccc1C2C1c2ccccc2Oc2ccccc21`: 98.4% (inactive).
The same measure, in the same setting: the same measure for `CC(C)CCN(CCCNc1c2c(nc3ccccc13)CCCC2)CCC(C)C`: 93.9% (inactive); for `COc1cc(/C=C/C(=O)c2ccccc2O)ccc1OCCCOc1cc2c(cc1OC)C(=O)N1CCC[C@H]1C=N2`: -3.51% (active).
On to `O=C1NC(Cc2c[nH]c3ccccc23)C(=O)N1Cc1ccc(Cl)cc1` (stereo not drawn), for which the growth was 106% (inactive).
As for `COc1ccc(C2CC(c3cccs3)=NN2c2ccc(S(=O)(=O)NC(=O)NCc3cccc(OC)c3)cc2)cc1` (stereo not drawn), the growth is 106% (inactive).
On the same count and under the same terms, for `CCOC(=O)C1=C(CSC(=S)N(C2CCCCC2)C2CCCCC2)N(C)C(=O)NC1c1ccccc1` (stereo not drawn) the value was 56.1% (inactive); for `COc1cccc2nc(Nc3ccc(NC(=O)c4ccc5ncccc5c4)cc3)ccc12`, 105% (inactive); for `Cc1cc(NC(=O)COC(=O)c2sc3cc(F)ccc3c2Cl)no1`, 120% (inactive).
On the same count and under the same terms, the same measure for `CC/C=C\C[C@H](O)C/C=C1/C(=O)C(Cl)=C[C@@H]1C/C=C\CCCC(=O)O`: 28.9% (inactive); for `O=Nc1c(-c2c(O)[nH]c3ccc([N+](=O)[O-])cc23)[nH]c2ccc(O)cc12`: 4.31% (active); for `O=C(Nc1ccc(F)cc1)c1cc([N+](=O)[O-])ccc1O`: 56.1% (inactive).
Regarding `Cc1ccc(S(=O)(=O)OCC(=O)Nc2ccc(C(=O)O)c(O)c2)cc1`, the growth is 118% (inactive).
In the case of `Cc1cc(C)c(NC(=O)c2sc3nc4c(cc3c2N)CN(Cc2ccccc2)CC4)c(C)c1`, the growth is -3.04% (active).
Consider `COc1ccc(-c2nnc(COc3ccc(NS(=O)(=O)c4ccc(OC)cc4)cc3F)o2)cc1`, for which the growth is 76.7% (inactive).
Still for that read-out and setting: for `Cc1ccc2nc(-c3c(CCCO)noc3N)[nH]c(=O)c2c1` the value was 104% (inactive).
On the same count and under the same terms, the same measure for `O=[N+]([O-])c1ccc(S(=O)(=O)N2CCN(c3ccnc4cc(Cl)ccc34)CC2)c([N+](=O)[O-])c1`: 93% (inactive); for `CCN(Cc1ccc(CN(CC)C(=O)C(Cl)(Cl)Cl)cc1)C(=O)C(Cl)(Cl)Cl`: 74.4% (inactive).
Same read-out and setting: the same measure for `COc1ccc(Cn2cc(COc3cc(/C=C/C(=O)c4cc(OC)c(OC)c(OC)c4)ccc3OC)nn2)cc1`: 54.3% (inactive); for `N#CC1=C(N)n2nc(-c3ccncc3)nc2NC1c1cccc2ccccc12` (stereo not drawn): 97.4% (inactive); for `COc1ccc(/C=C/C(=O)c2ccc(B(O)O)cc2)cc1O`: 58.5% (inactive).
For `Nc1nc(-c2ccccc2)cs1`, the growth was 102% (inactive).
Same read-out and setting: the same measure for `NS(=O)(=O)c1ccc(NCC(=O)Nc2ccc(-c3nc4ccccc4s3)cc2)cc1`: 34.3% (inactive); for `COc1cc(Br)c(OC)cc1Br`: 96.8% (inactive).
On the same count and under the same terms, the same measure for `COc1cc(NS(C)(=O)=O)ccc1Nc1c2ccc([N+](=O)[O-])cc2nc2c(C)cccc12`: -13% (active); for `O=C(Nc1ccc(I)cc1)c1cccc([N+](=O)[O-])c1O`: 7.89% (active).
